How the values were obtained:
Test in all cases: growth inhibition (% activity, log2 RLU normalised to DMSO / staurosporine); higher = more growth inhibition
Conditions in all cases: 33 µM
[1] = system: DIPGX29 (H3.3 K27M diffuse intrinsic pontine glioma line)
Procedure, shortened: (§1)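 In triplicate, pHGG cell lines and H9-derived neural stem cells were treated for 7 days at 37 °C, 5% CO2 with approved drugs at a single final concentration of about 33 μM, added by pin tool. CellTiter-Glo luminescence, after log2 transformation, was normalised on each plate to % activity between solvent and positive control wells. Growth inhibition is reported as the median across replicates.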

[2] = system: DIPGX37 (H3.3 K27M diffuse intrinsic pontine glioma line)
Procedure, shortened: as §1

[3] = system: DIPGX7 (H3.3 K27M diffuse intrinsic pontine glioma line)
Procedure, shortened: as §1

[4] = system: DIPGX9 (diffuse intrinsic pontine glioma line)
Procedure, shortened: as §1

[5] = system: HGGX39 (paediatric high-grade glioma line)
Procedure, shortened: as §1

[6] = system: HGGX6 (H3.3 G34R paediatric high-grade glioma line)
Procedure, shortened: as §1

[7] = system: HNSC
Procedure, shortened: as §1

[8] = system: SUDIPGIV (diffuse intrinsic pontine glioma line)
Procedure, shortened: as §1

[9] = system: SUDIPGVI (diffuse intrinsic pontine glioma line)
Procedure, shortened: as §1

[10] = system: SUDIPGXIII (diffuse intrinsic pontine glioma line)
Procedure, shortened: as §1

Row | SMILES | growth inhibition [1] [%] | growth inhibition [2] [%] | growth inhibition [3] [%] | growth inhibition [4] [%] | growth inhibition [5] [%] | growth inhibition [6] [%] | growth inhibition [7] [%] | growth inhibition [8] [%] | growth inhibition [9] [%] | growth inhibition [10] [%]
1 | CN(C)c1ccc(O)c2c1C[C@H]1C[C@H]3[C@H](N(C)C)C(=O)C(C(N)=O)=C(O)[C@@]3(O)C(=O)C1=C2O | -4.52 | -0.19 | 0.692 | -1.39 | 3.12 | -2.93 | 5.14 | 2.56 | -1.8 | 1.96
2 | CN1CCC[C@H]1c1cccnc1 | 0.174 | 0.939 | -1.09 | -1.61 | 2.08 | 0.579 | -0.787 | -0.338 | -0.198 | 1.09
3 | CCOC(=O)C1=C(C)NC(C)=C(C(=O)OC)C1c1cccc(Cl)c1Cl (stereo not given) | 2.2 | 0.16 | 2.82 | 2.94 | 6.84 | -1.45 | 5.27 | 3.57 | 1.79 | -2.05
4 | CC(C)(C(=O)O)c1ccc(C(O)CCCN2CCC(C(O)(c3ccccc3)c3ccccc3)CC2)cc1 (stereo not given) | -0.186 | -1.1 | 0.287 | 0.223 | 2.4 | -0.102 | 3.07 | 0.0574 | 1.9 | -0.622
5 | Clc1ccc2c(c1)C(N1CCNCC1)=Nc1ccccc1O2 | 0.461 | 1.52 | 1.07 | 1.29 | 4.43 | -0.239 | 0.635 | 0.284 | 2.1 | 0.741
6 | CC(C(=O)O)c1ccc2c(c1)Cc1cccnc1O2 (stereo not given) | 0.469 | 2.25 | 2.38 | 1.73 | 3.25 | 2.19 | 2.91 | -1.77 | 3.45 | -1.63
7 | CN(Cc1cc(Br)cc(Br)c1N)C1CCCCC1 | 2.48 | 1.22 | 4.28 | 3.08 | 5.14 | 1.81 | 7.22 | 3.97 | 3.03 | -1.94
8 | CN(C)CCc1c[nH]c2ccc(C[C@H]3COC(=O)N3)cc12 | -3.13 | -2.1 | 0.0297 | -2.64 | -3.04 | -3.73 | -3.71 | -3.68 | -7.46 | -1.12
9 | CCC(=O)OCC(=O)[C@@]1(OC(=O)CC)[C@@H](C)C[C@H]2[C@@H]3CCC4=CC(=O)C=C[C@]4(C)[C@@]3(F)[C@@H](O)C[C@@]21C | 0.0157 | 2.23 | 0.0573 | 4.05 | 3.08 | 1.77 | -4.87 | -0.108 | 0.781 | 1.98
10 | COc1ccc(-c2ccc3cc(C(=O)O)ccc3c2)cc1C12CC3CC(CC(C3)C1)C2 | 2.22 | 0.00524 | 1.73 | 2.82 | 2.84 | 2.51 | 1.43 | 3.15 | -4.99 | 1.39
11 | NC(=O)N1c2ccccc2C=Cc2ccccc21 | -0.706 | 3.98 | 0.653 | 1.56 | 1.28 | 0.945 | 2.65 | 0.457 | 1.8 | -0.0848
12 | CCCCOc1cc(C(=O)NCCN(CC)CC)c2ccccc2n1 | 8.77 | 4.81 | 9.69 | 3.99 | 6.11 | 5.06 | 13.1 | 2.91 | 3.16 | 1.33
13 | CC1CC(OC(=O)C(O)c2ccccc2)CC(C)(C)C1 (stereo not given) | -0.681 | 1.83 | 0.84 | 0.0624 | 1.43 | -3.88 | 10.7 | 2.02 | 0.402 | 1.8
14 | Clc1ccc(C(Cn2ccnc2)OCc2ccsc2Cl)c(Cl)c1 (stereo not given) | 4.62 | -2.6 | 2.82 | 4.52 | 8.15 | 7.53 | 4.99 | 13.7 | 2.98 | 5.65
15 | CN(C)CCOC(c1ccccc1)c1ccccc1 | -3.3 | -0.629 | -0.0174 | -1.77 | -3.3 | -2.72 | 2.53 | -1.12 | -3.73 | -1.22
16 | CC(=O)OCC(=O)[C@@]1(O)[C@H](C)C[C@H]2[C@@H]3CCC4=CC(=O)C=C[C@]4(C)[C@@]3(F)[C@@H](O)C[C@@]21C | 6.47 | 3.67 | 1.89 | 6.29 | 6.91 | 5.01 | 2.34 | 5.88 | 3.94 | 1.28
17 | COCCOC(=O)C1=C(C)NC(C)=C(C(=O)OC/C=C/c2ccccc2)C1c1cccc([N+](=O)[O-])c1 (stereo not given) | 2.85 | 2.42 | 5.44 | 5.34 | 5.91 | 4.61 | 5.17 | 6.24 | 3.03 | 0.864
18 | CC(=O)Oc1cc(C(F)(F)F)ccc1C(=O)O | -1.87 | -1.02 | -1.55 | -0.552 | -0.882 | 0.0377 | -4.31 | -2.59 | -2.15 | -2.75
19 | CN1CC2c3ccccc3Oc3ccc(Cl)cc3C2C1 (stereo not given) | 1.89 | -5.66 | 0.982 | 0.366 | 5.72 | 0.239 | 2.74 | 2.1 | -0.852 | 0.618
20 | C=CC[C@@H]1/C=C(\C)C[C@H](C)C[C@H](OC)[C@H]2O[C@@](O)(C(=O)C(=O)N3CCCC[C@H]3C(=O)O[C@H](/C(C)=C/[C@@H]3CC[C@@H](O)[C@H](OC)C3)[C@H](C)[C@@H](O)CC1=O)[C@H](C)C[C@@H]2OC | 1.19 | -1.52 | 3.82 | 4.63 | 9.14 | 3.03 | 6.43 | 4.72 | 5.58 | 2.59
21 | CCOC(=O)OC(C)OC1=C(C(=O)Nc2ccccn2)N(C)S(=O)(=O)c2ccccc21 (stereo not given) | -0.868 | 0.235 | -2.67 | -1.56 | -0.486 | -1.42 | -2.72 | -2.47 | -3.26 | -1.05
